Where a name gives a salt, the structure may show the parent alone.
Tests used:
Details in all cases: 10 µM; exposure time 6 h
[1] = tested on: Danio rerio larvae (5 dpf); test: difference in excitability vs DMSO (percentage points); higher = more excitable than DMSO
Method in brief: (§1)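 In 96-well plates, 48 wild-type zebrafish larvae aged 5 dpf per compound received 100 µL egg water with library compound at 10 µM final for 6 h. Three hours into this, a 3-h programme of moving lines and 100 ms, 400Hz tones ran at 28.5 ℃ while plates were photographed every 6 s. Z-LaP Tracker scored the behaviours, and each is given as the compound mean minus the vehicle control mean in percentage points.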

[2] = tested on: Danio rerio larvae (5 dpf); test: difference in startle response vs DMSO (percentage points); higher = stronger startle than DMSO
Method in brief: as §1

[3] = tested on: Danio rerio larvae (5 dpf); test: difference in activity during first hour vs DMSO (percentage points); higher = more activity than DMSO
Method in brief: as §1

[4] = tested on: Danio rerio larvae (5 dpf); test: difference in habituation to acoustic stimuli vs DMSO (percentage points); higher = more habituation than DMSO
Method in brief: as §1

[5] = tested on: Danio rerio larvae (5 dpf); test: difference in combined optomotor response to red, green and blue moving lines vs DMSO (percentage points); higher = stronger optomotor response than DMSO
Method in brief: as §1

| Compound | difference in excitability [1] | difference in startle response [2] | difference in activity during first hour [3] | difference in habituation to acoustic stimuli [4] | difference [5] |
| --- | --- | --- | --- | --- | --- |
| O=C1NC(=O)C(c2ccccc2)(c2ccccc2)N1 [Phenytoin] | -0.551 | -0.35 | -12.3 | 5.69 | 0.724 |
| Cc1cc2c(s1)Nc1ccccc1N=C2N1CCN(C)CC1 [Olanzapine] | 26.1 | -4.9 | 8.52 | -8.45 | 4.38 |
| NC(=O)NO [Hydroxyurea] | -1.52 | 8.36 | 2.09 | 5.31 | 3.68 |
| Cc1ccsc1C(=CCCN1CCC[C@@H](C(=O)O)C1)c1sccc1C [Tiagabine (hydrochloride)] | 6.86 | 2.66 | 17.9 | 5.1 | -1.64 |
| FC(F)OC(Cl)C(F)(F)F (stereo not given) [Isoflurane] | 11.1 | 8.95 | -15.9 | -1.84 | -13 |
| Nc1nc2ccc(OC(F)(F)F)cc2s1 [Riluzole (hydrochloride)] | 12.7 | -2.33 | 7.76 | 3.2 | 11.9 |
| C[C@@H]1[C@H](O)[C@@H](C)/C=C/C=C/C=C/C=C/C=C/C=C/C=C/[C@H](O[C@@H]2O[C@H](C)[C@@H](O)[C@H](N)[C@@H]2O)C[C@@H]2O[C@](O)(C[C@@H](O)C[C@@H](O)[C@H](O)CC[C@@H](O)C[C@@H](O)CC(=O)O[C@H]1C)C[C@H](O)[C@H]2C(=O)O [Amphotericin B] | -0.355 | 0.384 | 4.13 | -0.401 | 1.13 |
| CCC(=O)O[C@]1(C(=O)SCF)[C@H](C)C[C@H]2[C@@H]3C[C@H](F)C4=CC(=O)C=C[C@]4(C)[C@@]3(F)[C@@H](O)C[C@@]21C [Fluticasone Propionate] | -4.47 | -3.21 | 11.5 | 1.17 | 14.7 |
| Cc1ncc([N+](=O)[O-])n1CCO [Metronidazole] | 5.42 | 1.25 | -3.64 | -2.4 | 7.32 |
| CC[C@H](C)C(=O)O[C@H]1C[C@H](O)C=C2C=C[C@H](C)[C@H](CC[C@@H](O)C[C@@H](O)CC(=O)O)[C@H]21 [Pravastatin (sodium salt)] | 1.5 | 5.8 | 9.55 | -2.28 | 1.82 |
| CCc1cc2c(cc1N1CCC(N3CCOCC3)CC1)C(C)(C)c1[nH]c3cc(C#N)ccc3c1C2=O | -3.24 | 3.84 | 9.56 | 0.995 | 0.182 |
| CCCCC[C@](C)(O)/C=C/[C@@H]1[C@@H](C/C=C\CCCC(=O)O)[C@@H](O)C[C@H]1O [15(S)-15-methyl Prostaglandin F2α] | 1.12 | 0.545 | 22.8 | 1.43 | 5.47 |
| CCc1nc(N)nc(N)c1-c1ccc(Cl)cc1 [Pyrimethamine] | 12.2 | 1.26 | 9.34 | -3.84 | 5.09 |
| Cc1onc(-c2c(Cl)cccc2Cl)c1C(=O)N[C@@H]1C(=O)N2[C@@H]1SC(C)(C)[C@@H]2C(=O)O [Dicloxacillin (sodium salt hydrate)] | 9.09 | -2.02 | 8.63 | -4 | 0.484 |
| Nc1nc2c(ncn2COCCO)c(=O)[nH]1 [Acyclovir] | 2.27 | 2.62 | -4.23 | 8.37 | -2.63 |
| CCCCC[C@H](O)/C=C/[C@H]1[C@H](O)CC(=O)[C@@H]1C/C=C\CCCC(=O)O [Prostaglandin E2] | 16.7 | -5.41 | 2.46 | 4.14 | 5.15 |
| CC1(C)S[C@@H]2[C@H](NC(=O)COc3ccccc3)C(=O)N2[C@H]1C(=O)O [Penicillin V (potassium salt)] | -4.2 | 2.03 | 11 | 4.18 | -1.93 |
| O=C(O)CSc1nnc(Br)n1-c1ccc(C2CC2)c2ccccc12 [Lesinurad] | 1.61 | 2.63 | 12.5 | -0.00375 | 2.41 |
| C=C1/C(=C\C=C2/CCC[C@]3(C)[C@@H]([C@H](C)/C=C/[C@H](C)C(C)C)CC[C@@H]23)C[C@@H](O)C[C@@H]1O [1-hydroxy Vitamin D2] | 1.72 | -1.97 | 2.97 | 0.874 | 6.19 |
| CC(=O)OCC(=O)[C@@]1(O)CC[C@H]2[C@@H]3CCC4=CC(=O)CC[C@]4(C)[C@H]3C(=O)C[C@@]21C [Cortisone Acetate] | 2.07 | -1.29 | 1.26 | 3.11 | -0.38 |
| COC(=O)CCc1ccc(OCC(O)CNC(C)C)cc1 (stereo not given) [Esmolol (hydrochloride)] | -2.69 | 4.98 | 5.19 | -2.83 | 10.6 |
| O=C(O)C(=O)O.[NH-][C@@H]1CCCC[C@H]1[NH-].[Pt+2] [Oxaliplatin] | -8.81 | 2.6 | -6.68 | 11.3 | 1.69 |
| Nc1nc2c(c(=O)[nH]1)N(C=O)C(CNc1ccc(C(=O)NC(CCC(=O)O)C(=O)O)cc1)CN2 (racemic) [DL-Folinic Acid (calcium salt)] | -0.743 | 2.87 | 8.84 | 0.082 | 5.53 |
| O=P(O)(O)C(O)(Cc1cccnc1)P(=O)(O)O [Risedronate (sodium salt)] | 3.7 | 4.04 | 24.7 | -2.36 | 9.6 |
| CC(C)(C(=O)c1cccnc1)c1cccnc1 [Metyrapone] | 1.48 | 5.62 | -0.661 | 1.75 | 4.5 |
| CC[C@]1(O)C[C@@H]2CN(CCc3c([nH]c4ccccc34)[C@@](C(=O)OC)(c3cc4c(cc3OC)N(C)[C@H]3[C@@](O)(C(=O)OC)[C@H](OC(C)=O)[C@]5(CC)C=CCN6CC[C@]43[C@@H]65)C2)C1 [Vinblastine (sulfate)] | 11.1 | -3.06 | -6.36 | -2.13 | -3.97 |

— the supplement of paper PMC10515830
